# Measurements reported in PubChem BioAssay AID1851 (National Center for Advancing Translational Sciences (NCATS), 2009).
# Hit rate of the full screen: of about 16,000 compounds, about 5,700 (36%) were called active. Inconclusive results (about 24%) are left out. The call rests on the fitted dose curve; in most records, active means well fitted curve in the direction sought with a large enough effect; inconclusive means small, poorly fitted or top-dose-only effect, or effect the other way; inactive means no such curve, though single readings can be large or run the other way. The list shows a part of the results.
# Target: Cytochrome P450 1A2 (Homo sapiens) (UniProt P05177)
# Experiment: Cytochrome panel assay with activity outcomes
# Details: recombinant CYP, pro-luciferin dealkylation, luminescence, p450-cyp1a2; series mostly up to 57.1 µM; activity, negative = inhibition: at the top concentration
# On the % scale 0 is the no-effect control and ±100 the full control effect.
# Cytochrome P450 1A2 (Homo sapiens), sequence (P05177 whole entry, looked up): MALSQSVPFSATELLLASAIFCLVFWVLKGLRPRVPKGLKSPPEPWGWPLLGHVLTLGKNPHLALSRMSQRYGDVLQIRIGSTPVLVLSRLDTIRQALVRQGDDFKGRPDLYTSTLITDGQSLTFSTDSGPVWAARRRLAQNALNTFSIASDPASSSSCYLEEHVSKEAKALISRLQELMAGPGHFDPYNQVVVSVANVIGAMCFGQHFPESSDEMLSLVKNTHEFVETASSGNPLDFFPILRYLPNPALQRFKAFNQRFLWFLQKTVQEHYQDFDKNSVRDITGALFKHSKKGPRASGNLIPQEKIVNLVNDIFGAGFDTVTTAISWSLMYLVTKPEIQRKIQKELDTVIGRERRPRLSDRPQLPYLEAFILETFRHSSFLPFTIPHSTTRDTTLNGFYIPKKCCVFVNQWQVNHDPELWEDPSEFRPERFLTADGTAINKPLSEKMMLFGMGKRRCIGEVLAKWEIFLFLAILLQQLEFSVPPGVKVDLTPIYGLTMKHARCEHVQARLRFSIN
Structure (SMILES),"activity, negative = inhibition",AC50
Cc1noc(C)c1-c1nccc(N(C)C)n1,,0.631 µM (active)
COCC(=O)N1CCC2(CC1)CCN(C(=O)Nc1ccc(OC)cc1)CC2,6.19% (inactive),
COc1ccccc1-c1ccc2ncnc(N3CCN(C)CC3)c2c1,,3.16 µM (active)
O=C(CSc1nnc(SCc2cccc3ccccc23)s1)c1ccc2c(c1)OCO2,,2.24 µM (active)
O=C(NNc1nc2ccccc2s1)C1CC1,,20 µM (active)
Cc1ccc(S(=O)(=O)CCc2nnc(NC(=O)COc3cccc(C)c3)s2)cc1,7.38% (inactive),
CN(C)C(=O)Oc1cccc([N+](C)(C)C)c1,-8.88% [at 25.6 µM] (inactive),
O=C(Cc1ccc(Cl)c(Cl)c1)OCCN1CCCC1,,12.6 µM (active)
FC(F)(F)c1ccccc1-c1cncnc1NCc1cccnc1,,20 µM (active)
COc1ccc(NC(=O)N2CC[C@@]3(CCCN(C(=O)c4cc(C(F)(F)F)cc(C(F)(F)F)c4)C3)C2)cc1,-18.6% (inactive),
COc1ccc(-c2cc(C(=O)NCc3cccnc3)no2)cc1OC,,20 µM (active)
Cc1ccc(S(=O)(=O)N=Nc2c(O)[nH]c3cc(O)c(C(=O)O)cc23)cc1,-15.8% [at 2.29 µM] (inactive),
CC1CC(OCC(O)CN2CCN(Cc3ccccc3)CC2)CC(C)(C)C1 (stereo not drawn),3.43% (inactive),
COc1ccc(Cc2c(N)nc(N)nc2N)cc1,-7.11% (inactive),
COC(=O)c1sccc1NC(=O)CN(C)NS(=O)(=O)c1ccc(F)cc1,,11.2 µM (active)
Cc1cccc([C@@H]2CN(C)CCc3c2cc(O)c(O)c3Cl)c1,-2.57% (inactive),
C/C(=C/C(=O)NCc1ccccc1)C(=O)O,-3.03% (inactive),
Cc1ccc(NC(=O)CCC(=O)NNC(=O)c2cccs2)c(C)c1,-14.3% (inactive),
Cc1ccc(-c2nnn(CC(=O)N(c3ccccc3)C(C(=O)NCC3CCCO3)c3ccc(Cl)cc3)n2)cc1 (stereo not drawn),9.48% (inactive),
NC(=O)Cn1c(=O)n(Cc2ccco2)c(=O)c2c3c(sc21)CCCCC3,,4.47 µM (active)
c1ccc(C2=NN[C@@H]3c4ccccc4-c4ccccc4N3C2)cc1,,0.2 µM (active)
CC(C)OC(=O)CN1CCN(C2c3ccccc3-c3ccccc32)CC1,,12.6 µM (active)
C=CCOc1ccccc1OC[C@H](O)CNC(C)C,,5.01 µM (active)
COc1cccc2cc3c(=O)oc4ccccc4c3nc12,,0.0891 µM (active)

Structure (SMILES),"activity, negative = inhibition",AC50
COCC(=O)N1CCC[C@@]2(CCN(C(=O)Nc3cccc(F)c3)C2)C1,0.683% (inactive),
CCc1nn(C)c(-c2n[nH]c(=S)n2N)c1Cl,-0.733% (inactive),
Cc1cccc(C)c1NC(=O)C[N+](C)(C)C,0.715% (inactive),
c1ccc(/C(=N/Nc2nc3ccccc3s2)c2ccccn2)cc1,,3.16 µM (active)
COc1ccc(-n2c(=O)c(-c3cccc(C#N)c3)nc3cnc(N4CCNCC4)nc32)cc1,,15.8 µM (active)
CCCCOc1ccccc1C1CC(=O)NC2=C1C(=O)CCC2 (stereo not drawn),-21.7% (inactive),
CC(C)=CCC/C(C)=C/CO/N=C1/C[C@@H](O)[C@@H](O)[C@@H]2[C@@H]3C(=O)N(Cc4ccc5c(c4)OCO5)C(=O)[C@H]3CC[C@@H]12,-3.81% [at 11.4 µM] (inactive),
C[C@H](Nc1ncnc2sc3c(c12)CCC3)C(=O)O,-17.4% (inactive),
O=c1[nH]ncc2c3ccccc3n(Cc3ccccc3)c12,,1 µM (active)
CCCn1c(=O)c2[nH]c(-c3ccc(OCC(=O)NCCN)cc3)nc2n(CCC)c1=O,5.09% (inactive),
Nc1ncnc2c1nc(-c1ccccc1)n2[C@H]1O[C@@H](CO)[C@@H](O)[C@H]1O,-16.8% [at 2.29 µM] (inactive),
COc1cccc(Nc2ncc3nc(C)c(=O)n(C)c3n2)c1,,1 µM (active)
CCOC(=O)c1c(C)n(C)c2ccc(OC(=O)c3ccco3)cc12,,0.355 µM (active)
CO[C@@H]1COC(=O)[C@H](C)NC(=O)C/C=C\[C@@H](C)[C@@H](NS(=O)(=O)c2ccc(C)cc2)COC(=O)C/C=C\[C@@H]1C,-6.59% [at 11.4 µM] (inactive),
CC[C@@H]1OC(=O)[C@H](C)[C@H](O[C@@H]2C[C@](C)(OC)[C@H](O)[C@H](C)O2)[C@H](C)[C@H](O[C@@H]2O[C@@H](C)C[C@@H](N(C)C)[C@@H]2O)[C@](C)(O)C[C@H](C)[C@@H]2N[C@H](COCCOC)O[C@H]([C@@H]2C)[C@]1(C)O,-13% [at 25.6 µM] (inactive),
O=C1OCCC1Sc1nnc(-c2ccc(O)cc2)o1 (stereo not drawn),,2.24 µM (active)
O=S(=O)(c1ccccc1)c1cnn2c(C(F)(F)F)cc(-c3ccc(F)cc3)nc12,,0.794 µM (active)
CC1=C(C(=O)OCc2ccccc2)C(c2ccccc2)NC(=O)N1CCCCCC(=O)O (stereo not drawn),,20 µM (active)
Cc1cc(C2(c3cc(C)c(O)c(C(=O)O)c3)OS(=O)(=O)c3ccccc32)cc(C(=O)O)c1O,-9.3% [at 11.4 µM] (inactive),
COc1ccc(OCC(=O)NNC(=O)c2ccc(-c3ccccc3)cc2)cc1,-1.81% (inactive),
O=C(N/N=C1/C[C@@H](O)[C@@H](O)[C@@H]2[C@@H]3C(=O)N(Cc4ccccc4)C(=O)[C@H]3CC[C@@H]12)OCc1ccccc1,-5.8% [at 11.4 µM] (inactive),
COc1ccc(C2C(C(=O)N3CCOCC3)c3ccccc3C(=O)N2c2ccc(OC)cc2)cc1 (stereo not drawn),-15.8% (inactive),
O=C(/C=C\c1ccc(O)c(O)c1)O[C@@H]1C[C@](O)(C(=O)O)C[C@@H](O)[C@@H]1O,4.71% [at 25.6 µM] (inactive),
CC(C)(C)OC(=O)N1CCCC1C(=O)NCCc1ccccc1 (stereo not drawn),-12.5% (inactive),

Structure (SMILES),"activity, negative = inhibition",AC50
CCC(C)NS(=O)(=O)c1ccc(OCC(=O)NCC2CCCO2)cc1 (stereo not drawn),18.2% (inactive),
CNC(=O)[C@@H]1O[C@@H](n2cnc3c(N)ncnc32)[C@@H](O)[C@H]1O,-9.49% (inactive),
CCOc1ccc(CCNC(=O)CCCN2C(=O)c3ccccc3C2=O)cc1OCC,-7.98% (inactive),
O=P(Cc1cc[n+]([O-])cc1)(c1ccccc1)c1ccccc1,13.4% (inactive),
O=C(c1ccc(Cl)cc1)N1CCN(c2cc(=O)[nH]nc2-c2ccccc2)CC1,0.0427% (inactive),
O=C(O)c1cccc(C(=O)O)c1S(=O)Cc1ccccc1 (stereo not drawn),-2.43% [at 11.4 µM] (inactive),
CCOC(=O)C1CCN(C(=O)C2CCN(S(=O)(=O)N3CCCC3)CC2)CC1,6.04% (inactive),
COc1ccc(-c2nc(-c3cccc(C)c3)nc(N3CCN(C)CC3)c2C#N)cc1,-22.7% (inactive),
O=C(Nc1cccc2ccccc12)/C(=C/c1ccc([N+](=O)[O-])cc1)NC(=O)c1ccccc1,,3.16 µM (active)
COc1ccccc1CNc1cc(-c2ccoc2)ncn1,,15.8 µM (active)
CCCC[C@H]1C[C@@H]1[C@@H]1N(P(=O)(c2ccccc2)c2ccccc2)C[C@@](O)(c2ccccc2)CC12CC2,-2% (inactive),
NCCNC(=O)c1ncsc1-c1cccc(F)c1,,10 µM (active)
NCCS(=O)O,-5.92% (inactive),
COc1ncc2nc(-c3cc(F)cc(F)c3)c(=O)n(C)c2n1,,2 µM (active)
O=C(O)c1cc(S(=O)(=O)NCC2CCCO2)ccc1Cl (stereo not drawn),-17.5% (inactive),
COc1ccc(C(=O)n2c(SC)nc3cc4c(cc32)OCCO4)cc1,,3.16 µM (active)
COCCNC(=O)CCn1nc(-c2ccc(Cl)cc2)ccc1=O,-23.7% (inactive),
O=C(CSc1ccccc1)Nc1ccc(NC(=O)c2ccco2)cc1,-19.7% (inactive),
O=C(NCCCN1CCOCC1)c1cc(C(=O)C2CC2)c[nH]1,,17.8 µM (active)
O=c1cnc2cnc(N3CCOCC3)nc2n1C1CC1,,6.31 µM (active)
Cc1cc(N)c2ccccc2[n+]1CCCCCCCCCCCCCC[n+]1c(C)cc(N)c2ccccc21,-8.19% (inactive),
COc1ccc(C(=O)Nc2cc(Cl)ccc2OC(=O)c2ccc(OC)cc2)cc1,,10 µM (active)
COc1ccc(C2C3=C(CC(C)(C)CC3=O)Oc3ncn(CC(C)C)c(=N)c32)cc1 (stereo not drawn),-4.33% (inactive),
Cc1nc([N+](=O)[O-])c(N2CCN(C)CC2)n1Cc1ccccc1,-2.13% (inactive),

Structure (SMILES),"activity, negative = inhibition",AC50
CC(C)Cn1c(C(C)C)nc([N+](=O)[O-])c1S(=O)(=O)c1ccc(F)cc1,-26.1% (inactive),
c1ccc(-c2n[nH]c(-c3ccccc3)c2-c2nc3ccccc3[nH]2)cc1,,8.91 µM (active)
Cc1ccccc1OCC(O)Cn1c(NCc2ccccc2)nc2c1c(=O)[nH]c(=O)n2C (stereo not drawn),-29.3% (inactive),
CCN(CC)CCOC(=O)C1(c2ccc([N+](=O)[O-])cc2)CCCC1,,3.16 µM (active)
COC(=O)[C@@H]1C[C@H]1[C@@H](NC(=O)c1cnccn1)c1ccccc1,,12.6 µM (active)
C=C(C)COc1ccc2c(c1)CCC1C2CC[C@]2(C)C(=O)/C(=N/O)CC12 (stereo partly drawn),-13.8% [at 11.4 µM] (inactive),
Cc1cccc(NC(=O)CSc2nc3ccccc3c3nc(CCc4c(C)n[nH]c4C)nn23)c1,-12.8% (inactive),
C/C(=N/S(=O)(=O)c1ccc(Cl)c(Cl)c1)OCC(C)(C)C,-4.08% [at 11.4 µM] (inactive),
CCn1c(SC)nnc1C1CCN(S(=O)(=O)c2ccc(OC)cc2)CC1,3.42% (inactive),
CNC(=O)CCc1nc(-c2ccc(C(C)(C)C)cc2)no1,,6.31 µM (active)
CC(NC(=O)c1cccc(F)c1)C(c1cccs1)N1CCN(C)CC1 (stereo not drawn),-4.46% (inactive),
O=C1NC(O)=NC1(c1ccccc1)c1ccccc1,-12.9% (inactive),
C[C@H]1[C@H](C)OC(=O)C[C@H](O)C[C@H](O)C[C@H](O)CC[C@H](O)[C@H](O)CC(=O)C[C@H](O)[C@H](C(=O)O)[C@H](O)C[C@H](O[C@@H]2O[C@@H](C)[C@H](O)[C@@H](N)[C@@H]2O)C=CC=CC=CC=CCCC=CC=C[C@@](C)(O)[C@H]1O,12.4% [at 11.4 µM] (inactive),
c1csc(CNc2ncnc3ccc(-c4ccoc4)cc23)c1,,3.16 µM (active)
O=C(Nc1cccc(C(F)(F)F)c1)c1ccc(Cn2cc(Br)cn2)o1,,2 µM (active)
O=C(CCN1CCN(c2ccccc2F)CC1)Nc1ccccc1F,-19.2% (inactive),
COCCn1c(=O)c(C)nc2cnc(N3CCNCC3)nc21,,10 µM (active)
COc1ncc2nc(-c3cc(F)cc(F)c3)c(=O)n(C3CC3)c2n1,,1.58 µM (active)
C[C@@]12CC(=O)[C@@H]3[C@@H](CCC4=CC(=O)CC[C@]43C)[C@@H]1CC=C2CC(=O)O,-17% [at 11.4 µM] (inactive),
Cc1ccc(NC(=O)CSCC(=O)Nc2ccc(N3CCOCC3)c(Cl)c2)cc1,-17.7% (inactive),
CCn1c(C)nc2c1C(=O)c1ccccc1C2=O,,0.447 µM (active)
